Read-out in experiment [1]: C-C motif chemokine 2 (Homo sapiens) (UniProt P13500)
Kind of experiment: BSK_KF3CT_MCP1: BioMAP Diversity Plus: KF3CT Assay for Monocyte Chemoattractant Protein 1 (MCP1/CCL2) Biomarker Activity (AID 2283073). The conditions noted are these: primary human keratinocytes with fibroblasts; actives raise or lower the signal. The procedure, abridged:
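Biomarker MCP-1 is measured by ELISA in primary human keratinocytes co-cultured with foreskin fibroblasts, 24 h after chemical treatment; DMSO serves as the negative control and activity baseline.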

Read-out in experiment [2]: Matrix Metallopeptidase 9 (MMP9), MMP9 (gene 4318)
Description: BSK_KF3CT_MMP9: BioMAP Diversity Plus: KF3CT Assay for Matrix Metallopeptidase 9 (MMP9) Biomarker Activity (AID 2283074).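 Also: MMP9 protein level quantified by ELISA in the co-culture.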 The conditions noted are these: primary human keratinocytes with fibroblasts; actives raise or lower the signal. The procedure, abridged:
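Human keratinocyte and foreskin fibroblast co-culture exposed to chemicals for 24 h; MMP9 biomarker measured by ELISA, bidirectional fitting relative to DMSO; cytotoxicity tracked by SRB total protein staining in parallel cultures.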

Read-out in experiment [3]: urokinase plasminogen activator (uPA), PLAU (gene 5328)
Kind of experiment: BSK_KF3CT_uPA: BioMAP Diversity Plus: KF3CT Assay for urokinase plasminogen activator (uPA) Biomarker Activity (AID 2283075). The conditions noted are these: primary human keratinocytes with fibroblasts; actives raise or lower the signal. The essentials:
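Primary human keratinocyte/foreskin fibroblast co-culture exposed to chemical; uPA measured by ELISA at 24 h. Bidirectional fit versus DMSO, with parallel SRB total-protein staining for cytotoxicity.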

Read-out in experiment [4]: CD40, CD40 (gene 958)
Description: BSK_LPS_CD40: BioMAP Diversity Plus: LPS Assay for CD40 Biomarker Activity (AID 2283076). The settings on record: primary human HUVEC with PBMC; actives raise or lower the signal. The essentials: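 Using a multiplexed primary human co-culture (umbilical vein endothelium plus PBMC), CD40 was read by ELISA 24 h after dosing, with cytotoxicity tracked by sulforhodamine B staining of parallel cultures and activity fitted bidirectionally versus DMSO.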

Read-out in experiment [5]: E-selectin (Homo sapiens) (UniProt P16581)
Description: BSK_LPS_Eselectin: BioMAP Diversity Plus: LPS Assay for Eselectin Biomarker Activity (AID 2283077). The settings on record: primary human HUVEC with PBMC; actives raise or lower the signal. The essentials:
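Dose chemical onto LPS-driven HUVEC/PBMC co-culture; after 24 h, run ELISA for E-selectin; fit up- and down-going responses relative to DMSO control.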

Read-out in experiment [6]: Interleukin-8 (IL8), CXCL8 (gene 3576)
Description: BSK_LPS_IL8: BioMAP Diversity Plus: LPS Assay for Interleukin-8 (IL8) Biomarker Activity (AID 2283078). The conditions noted are these: primary human HUVEC with PBMC; actives raise or lower the signal. The essentials:
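In this LPS system, chemical-treated human umbilical vein endothelium/PBMC co-cultures were harvested at 24 h for IL-8 ELISA.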

A short description of experiment [7]: BSK_LPS_SRB: Viability Assessment in the BioMAP Diversity Plus: LPS Assay (AID 2283079).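 Also: total protein by sulforhodamine B absorbance as a cytotoxicity measure; measured one day after compound addition; fitted in both directions against DMSO so loss or gain of signal counts.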 The settings on record: primary human HUVEC with PBMC. The essentials:
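Cytotoxicity endpoint in human endothelial–PBMC co-culture: 24 h exposure, then SRB (0.1%) staining, 560 nm read.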

Read-out in experiment [8]: Interleukin-1 alpha (IL1a), IL1A (gene 3552)
Kind of experiment: BSK_LPS_IL1a: BioMAP Diversity Plus: LPS Assay for Interleukin-1 alpha (IL1a) Biomarker Activity (AID 2283080). The conditions noted are these: primary human HUVEC with PBMC; actives raise or lower the signal. The essentials: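 Primary human HUVEC and PBMC co-culture stimulated with LPS is dosed and harvested at 24 h. Both increases and decreases in ELISA-measured IL-1a are scored relative to DMSO.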

Read-out in experiment [9]: Monocyte Chemoattractant Protein-1 (MCP1), CCL2 (gene 6347)
Kind of experiment: BSK_LPS_MCP1: BioMAP Diversity Plus: LPS Assay for Monocyte Chemoattractant Protein-1 (MCP1) Biomarker Activity (AID 2283081).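 As to AC50: secreted MCP-1 protein quantified by ELISA in culture supernatant.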 The conditions noted are these: primary human HUVEC with PBMC; actives raise or lower the signal. The essentials:
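Values derive from bidirectional fitting against DMSO of ELISA-measured MCP-1 in a human primary endothelial and mononuclear cell co-culture, 24 h after chemical addition under LPS activation.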

The nature of experiment [10]: BSK_LPS_PGE2: BioMAP Diversity Plus: LPS Assay for Prostaglandin E2 (PGE2) Biomarker Activity (AID 2283082). The conditions noted are these: primary human HUVEC with PBMC; actives raise or lower the signal. The essentials: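 HUVEC plus human PBMC co-culture stimulated with LPS; secreted PGE2 quantified by ELISA 24 h after chemical dosing. Activity fitted bidirectionally against DMSO baseline; parallel SRB staining (0.1% SRB after 10% TCA fixation, 560 nm) flags overt cytotoxicity.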

Read-out in experiment [11]: Macrophage colony-stimulating factor (MCSF), CSF1 (gene 1435)
Description: BSK_LPS_MCSF: BioMAP Diversity Plus: LPS Assay for Macrophage colony-stimulating factor (MCSF) Biomarker Activity (AID 2283083). The conditions noted are these: primary human HUVEC with PBMC; actives raise or lower the signal. The procedure, abridged:
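Bidirectional fit versus DMSO of ELISA-measured M-CSF in co-cultured human umbilical vein endothelial cells and PBMC, sampled 24 h after dosing.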

Read-out in experiment [12]: Tissue Factor, F3 (gene 2152)
Description: BSK_LPS_TissueFactor: BioMAP Diversity Plus: LPS Assay for Tissue Factor Biomarker Activity (AID 2283084). The settings on record: primary human HUVEC with PBMC; actives raise or lower the signal. The procedure, abridged:
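Read-out: CD142 ELISA, 24 h. System: LPS-driven human endothelial/PBMC co-culture. Analysis: up- or down-signal fitted against DMSO.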

Read-out in experiment [13]: Tumor necrosis factor (Homo sapiens) (UniProt P01375)
Description: BSK_LPS_TNFa: BioMAP Diversity Plus: LPS Assay for Tumour Necrosis Factor alpha (TNFa) Biomarker Activity (AID 2283085). The settings on record: primary human HUVEC with PBMC; actives raise or lower the signal. The essentials: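 Human umbilical vein endothelial cells co-cultured with PBMC and stimulated with LPS. TNFa was measured by ELISA 24 h after chemical dosing, fitted bidirectionally relative to DMSO.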

Read-out in experiment [14]: Vascular cell adhesion molecule 1 (VCAM1), VCAM1 (gene 7412)
Kind of experiment: BSK_LPS_VCAM1: BioMAP Diversity Plus: LPS Assay for Vascular cell adhesion molecule 1 (VCAM1) Biomarker Activity (AID 2283086). The settings on record: primary human HUVEC with PBMC; actives raise or lower the signal. The procedure, abridged:
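Human umbilical vein endothelial cells co-cultured with PBMC and stimulated with LPS; VCAM-1 measured by ELISA 24 h after dosing. Bidirectional curve fitting against DMSO baseline; cytotoxicity tracked in parallel by SRB total-protein staining.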

Read-out in experiment [15]: CD38, CD38 (gene 952)
Kind of experiment: BSK_SAg_CD38: BioMAP Diversity Plus: SAg Assay for CD38 Biomarker Activity (AID 2283087). The settings on record: primary human HUVEC with PBMC; actives raise or lower the signal. The procedure, abridged:
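Human HUVEC plus PBMC co-culture stimulated with superantigen; CD38 measured by ELISA 24 h after chemical dosing. Fluorescence read-out, bidirectional fit against DMSO; cytotoxicity tracked in parallel by SRB and Alamar Blue.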

Read-out in experiment [16]: CD40, CD40 (gene 958)
Kind of experiment: BSK_SAg_CD40: BioMAP Diversity Plus: SAg Assay for CD40 Biomarker Activity (AID 2283088). The conditions noted are these: primary human HUVEC with PBMC; actives raise or lower the signal. The procedure, abridged:
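Endpoint derived by fitting increases or decreases versus DMSO controls. CD40 is detected by fluorescence ELISA in a human vascular co-culture of endothelium and PBMC at 24 h.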

Read-out in experiment [17]: CD69, CD69 (gene 969)
Description: BSK_SAg_CD69: BioMAP Diversity Plus: SAg Assay for CD69 Biomarker Activity (AID 2283089).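 As to AC50: cell surface CD69 protein quantified by ELISA with fluorescence detection.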 The settings on record: primary human HUVEC with PBMC; actives raise or lower the signal. The procedure, abridged: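 Values derive from bidirectional fitting relative to DMSO vehicle. Cells: umbilical vein endothelium plus peripheral blood mononuclear cells, treated 24 h before fluorescent ELISA for CD69.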

Read-out in experiment [18]: Monocyte Chemoattractant Protein-1 (MCP1), CCL2 (gene 6347)
Description: BSK_SAg_MCP1: BioMAP Diversity Plus: SAg Assay for Monocyte Chemoattractant Protein-1 (MCP1) Biomarker Activity (AID 2283090). The conditions noted are these: primary human HUVEC with PBMC; actives raise or lower the signal. The essentials:
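MCP-1 levels in the endothelial–PBMC SAg co-culture were quantified by ELISA at 24 h post-dosing; both increases and decreases versus DMSO scored. Cytotoxicity monitored by SRB total protein in parallel cultures.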

Read-out in experiment [19]: E-selectin (Homo sapiens) (UniProt P16581)
Description: BSK_SAg_Eselectin: BioMAP Diversity Plus: SAg Assay for Eselectin Biomarker Activity (AID 2283091). The settings on record: primary human HUVEC with PBMC; actives raise or lower the signal. The essentials:
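Endpoint values derive from bidirectional fitting relative to DMSO, using ELISA-measured E-selectin in a human vascular co-culture (umbilical vein endothelium plus PBMC) sampled 24 h after dosing.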

Read-out in experiment [20]: Monokine induced gamma interferon (MIG), CXCL9 (gene 4283)
Description: BSK_SAg_MIG: BioMAP Diversity Plus: SAg Assay for Monokine induced gamma interferon (MIG) Biomarker Activity (AID 2283092). The conditions noted are these: primary human HUVEC with PBMC; actives raise or lower the signal. The essentials: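 Values reflect bidirectional fitting of ELISA-measured MIG against DMSO vehicle, taken 24 h after dosing of a co-culture of human umbilical vein endothelial cells and peripheral blood mononuclear cells.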

The results in this text go back to PubChem BioAssay (EPA / NIEHS).

One may read the AC50 as the concentration at which the activity in the assay is half-maximal.

Calls of active or inactive are those of the source. The calls were made as follows: active = hit-call score of the fitted dose curve at least 0.9, where 1 is the maximum; inactive = score below 0.9.

Sequence of E-selectin (Homo sapiens) (P16581 whole entry, looked up): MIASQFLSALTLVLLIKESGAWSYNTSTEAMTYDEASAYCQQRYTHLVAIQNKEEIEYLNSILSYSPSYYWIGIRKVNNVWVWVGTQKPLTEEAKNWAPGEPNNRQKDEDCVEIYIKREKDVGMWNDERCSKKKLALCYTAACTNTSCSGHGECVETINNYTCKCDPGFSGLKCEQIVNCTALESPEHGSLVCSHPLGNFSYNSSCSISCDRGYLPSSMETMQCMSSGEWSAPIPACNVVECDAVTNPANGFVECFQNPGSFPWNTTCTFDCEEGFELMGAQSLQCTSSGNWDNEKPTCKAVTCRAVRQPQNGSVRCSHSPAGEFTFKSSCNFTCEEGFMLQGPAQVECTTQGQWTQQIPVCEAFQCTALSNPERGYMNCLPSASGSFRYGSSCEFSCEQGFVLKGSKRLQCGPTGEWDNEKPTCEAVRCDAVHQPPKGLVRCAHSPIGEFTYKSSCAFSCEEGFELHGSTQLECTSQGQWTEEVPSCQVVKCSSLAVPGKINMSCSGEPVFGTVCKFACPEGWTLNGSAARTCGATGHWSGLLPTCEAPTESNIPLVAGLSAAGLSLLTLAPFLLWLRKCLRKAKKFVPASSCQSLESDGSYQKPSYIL
Sequence of Tumor necrosis factor (Homo sapiens) (P01375 whole entry, looked up): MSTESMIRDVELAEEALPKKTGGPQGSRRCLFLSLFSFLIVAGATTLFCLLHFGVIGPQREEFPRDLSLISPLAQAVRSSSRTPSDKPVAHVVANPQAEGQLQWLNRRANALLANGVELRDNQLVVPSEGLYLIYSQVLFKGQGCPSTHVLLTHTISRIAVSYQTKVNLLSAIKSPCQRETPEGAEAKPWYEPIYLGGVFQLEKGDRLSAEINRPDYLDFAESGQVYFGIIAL

Regarding `Cc1cc2c(cc1C(F)(F)F)N(C(=O)Nc1ccc(Oc3cccnc3C)nc1)CC2`, the result in [1], in experiment [5], in experiment [7], in [9], in experiment [10] and in experiment [12] was inactive. In addition, the outcome in [13], in experiment [17], in experiment [18], in experiment [19] and in experiment [20] was inactive. In addition, the AC50 in experiment [2] was 29.8 µM (active); in experiment [3], 29.2 µM (active); in [4], 12.1 µM (active); in experiment [6], 2.7 µM (active); in [8], 3.65 µM (active); in experiment [11] it was 26.8 µM (active). Further, the AC50 in [14] is 14.4 µM (active); in experiment [15] it was 7.33 µM (active); in experiment [16], 18.4 µM (active).
`CCCCCc1ccc(N)cc1`: the result in experiment [1], in experiment [3], in experiment [4], in [5], in [6] and in [7] was inactive. For the same molecule, the result in experiment [8], in experiment [9], in [11], in [12], in [13] and in [15] was inactive. The outcome in experiment [16], in experiment [17], in [18], in experiment [19] and in [20] was inactive. In addition, the AC50 in [2] is 13.7 µM (active); in experiment [10], 12 µM (active); in experiment [14] it was 20 µM (active).
`CC(=O)N1CCN(c2ccc(OC[C@H]3CO[C@](Cn4ccnc4)(c4ccc(Cl)cc4Cl)O3)cc2)CC1`: the result in experiment [1] and in [10] was inactive. Also, the AC50 in experiment [2] is 29.8 µM (active); in experiment [3], 30.8 µM (active); in experiment [4], 11.8 µM (active); in [5] it was 32.2 µM (active); in [6], 29.9 µM (active); in experiment [7], 20 µM (active). The AC50 in experiment [8] was 35.6 µM (active); in experiment [9] it was 31 µM (active); in [12] it was 33 µM (active); in experiment [13], 36.7 µM (active); in experiment [14] it was 28.1 µM (active); in experiment [15], 27.4 µM (active). For the same molecule, the AC50 in experiment [16] was 24.1 µM (active); in experiment [17], 25.4 µM (active); in experiment [18], 30.1 µM (active); in experiment [19] it was 32.4 µM (active).
